From PubChem BioAssay (Tox21)
Results filed as inconclusive are left out. Where a call stands in place of a potency, no number is given. Unmarked numbers belong to inactive results. Active and inactive are the calls of the source. Unless noted, calls come from the whole dose curve; as a rule, active = well fitted curve in the direction sought with a large enough effect in the repeat runs; inconclusive = weak or mixed curves; inactive = no such curve, though single readings can be large; an effect the other way counts as inactive or inconclusive.

Tests used:
[1] = qHTS assay to identify small molecule antagonists of the vitamin D receptor (VDR) signaling pathway - cell viability counter screen (AID 743225); note: nearly all actives have a fitted effect of over 50% in size; note: potency is the fitted concentration of half-maximal effect
Summary of the method: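 Viability counter screen run in the same wells as the beta-lactamase reporter assay: HEK 293T VDR-UAS-bla cells, 16 h compound exposure at 37C with 3 nM (final) 1-alpha,25-dihydroxyvitamin D3. CellTiter-Glo luminescence, 30 min, room temperature.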

[2] = qHTS assay to identify small molecule agonists of the NFkB signaling pathway (AID 1159509; active = well fitted curve in the direction sought with a large enough effect in the signal ratio in the repeat runs, not every such curve was filed as active; the % refers to the signal ratio; note: series mostly up to about 61 µM)
Summary of the method: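 Agonist activity was read as beta-lactamase-driven FRET change (460 and 530 nm emission, 405 nm excitation) following 1.5 hr substrate loading at room temperature. Beforehand, ME-180 NFkB-bla reporter cells were treated with compounds for 5 hr at 37 C.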

[3] = qHTS assay to identify small molecule agonists of the NFkB signaling pathway - cell viability counter screen (AID 1159515; calls by dose curve; note: nearly all actives have a fitted effect of over 55% in size; note: potency is the fitted concentration of half-maximal effect)
Summary of the method: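 Plate 2,000 NFkB-bla ME-180 cells/well; incubate overnight. Add compounds, 5 hr at 37 C. Add FRET substrate, 1.5 hr RT. Add CellTiter-Glo, 30 min RT; read luminescence.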

[4] = qHTS assay to identify small molecule agonists of the endoplasmic reticulum stress response signaling pathway (AID 1159516; active = well fitted activation curve with a large enough effect in the signal ratio in the repeat runs, not every such curve was filed as active; the % refers to the signal ratio)
Summary of the method: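 Beta-lactamase expression from the ER stress response element in HeLa reporter cells is quantified with the LiveBLAzer B/G FRET substrate, read at 405 nm excitation after 2 hr at room temperature, following 5 hr compound treatment at 37 C.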

[5] = qHTS assay to identify small molecule antagonists of the retinoid-related orphan receptor gamma (ROR-gamma) signaling pathway - cell viability counter screen (AID 1159520); note: nearly all actives have a fitted effect of over 50% in size; note: potency is the fitted concentration of half-maximal effect
Summary of the method: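 Tet-on ROR gamma CHO cells were given compounds for 2 hr, then doxycycline hyclate at 1 uM final, and incubated 16 hr at 37 C. Viability was measured as ATP content by CellTiter-Glo luminescence.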

[6] = qHTS assay to identify small molecule agonists of the AP-1 signaling pathway - cell viability counter screen (AID 1159525; calls by dose curve; note: nearly all actives have a fitted effect of over 55% in size)
Summary of the method: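 Same-well cytotoxicity counter screen of the Tox21 10K library in ME-180 cells. The readout is ATP-dependent luminescence after 5 h compound treatment. Data are normalised to DMSO and tetra n-octyl ammonium bromide controls.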

[7] = qHTS assay to identify small molecule antagonists of the retinoid acid receptor (RAR) signaling pathway - cell viability counter screen (AID 1159551); note: nearly all actives have a fitted effect of over 35% in size; note: potency is the fitted concentration of half-maximal effect
Summary of the method: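 Viability of C3RL4 cells is quantified from ATP by luminescence after 6 h treatment at 37 C with compounds and 1 uM retinol.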

[8] = qHTS assay to identify small molecule antagonists of the retinoic acid receptor (RAR) signaling pathway (AID 1159552; note: nearly all actives have a fitted effect of over 50% in size; note: potency is the fitted concentration of half-maximal effect)
Summary of the method: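 Luminescence from a RARE luciferase reporter in C3RL4 cells served as read-out. Cells received compounds together with 1 uM final retinol and incubated 6 hr at 37 C before detection reagent was added for 30 min at room temperature.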

[9] = target: Nuclear receptor ROR-gamma (Homo sapiens) (UniProt P51449); experiment: qHTS assay to identify small molecule antagonists of the retinoid-related orphan receptor gamma (ROR-gamma) signaling pathway (AID 1159521; note: nearly all actives have a fitted effect of over 50% in size; note: potency is the fitted concentration of half-maximal effect)
Summary of the method: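 Luminescence readout (ONE-Glo, 30 min RT) after 16 h doxycycline induction; loss of signal scored as antagonism. CHO cells with TET-inducible RORγ and RORE-LUC reporter; compounds added 2 h before 1 uM final doxycycline.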

[10] = qHTS assay to identify small molecule agonists of the AP-1 signaling pathway (AID 1159526; calls by dose curve)
[11] = target: Retinoic acid receptor RXR-alpha (Homo sapiens) (UniProt P19793); experiment: qHTS assay to identify small molecule agonists of the RXR signaling pathway (AID 1159527; calls by dose curve; note: nearly all actives have a fitted effect of over 35% in size; note: potency is the fitted concentration of half-maximal effect)
Summary of the method: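 Agonist mode; 9-cis retinoic acid positive control. HEK 293T UAS-bla reporter cells, 2% charcoal-stripped FBS, 16 hr compound exposure at 37 C/5% CO2. LiveBLAzer B/G FRET substrate 2 hr RT; ex 405, em 460/530 nm.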

[12] = qHTS assay to identify small molecule agonists of the retinoic acid receptor (RAR) signaling pathway (AID 1159553); note: potency is the fitted concentration of half-maximal effect
Summary of the method: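 Compounds dissolved in DMSO were pinned onto C3RL4 cells seeded the previous day, and plates were held 6 hr at 37 C. RARE-driven luciferase output was then read by luminescence.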

[13] = qHTS assay to identify small molecule agonists of the vitamin D receptor (VDR) signaling pathway - cell viability counter screen (AID 743224)
Summary of the method: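 In parallel with the bla FRET readout, cytotoxicity toward VDR-bla cells after 16 h compound exposure was assessed by CellTiter-Glo, with luminescence recorded after a 30 min room-temperature incubation.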

[14] = qHTS assay to identify small molecule agonists of the RXR signaling pathway - cell viability counter screen (AID 1159529)
Summary of the method: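 Luminescence from CellTiter-Glo (30 min, RT) measured viability in the same wells as the beta-lactamase reporter readout. Cells: GeneBLAzer RXR-alpha HEK 293T, 2% charcoal-stripped FBS. Compound exposure 16 hr, 37 C.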

[15] = qHTS assay to identify small molecule antagonists of the estrogen related receptor (ERR) signaling pathway - cell viability counter screen (AID 1224818);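 note: series mostly up to about 46 µM; viability measured after 17.5 h of compound exposure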
Summary of the method: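 Cytotoxicity check run alongside the ERR antagonist screen: cells exposed to test compounds 17.5 h at 37 C, viability taken as CellTiter-Fluor fluorescence intensity.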

[16] = qHTS assay to identify small molecule antagonists of the estrogen related receptor (ERR) signaling pathway (AID 1224819; note: nearly all actives have a fitted effect of over 50% in size; note: potency is the fitted concentration of half-maximal effect)
Summary of the method: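 ERR reporter cells were plated at 2,000 cells/well and left 6 h at 37 C/5% CO2 before pin-tool transfer of compounds in DMSO. After 18 h at 37 C, One-Glo was added and luminescence was read 30 min later at room temperature.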

[17] = qHTS assay to identify small molecule agonists of the estrogen related receptor (ERR) signaling pathway (AID 1224820)
Summary of the method: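 After 6 h plating (2,000 cells/well) and 18 h compound treatment at 37 C, ERR cells were lysed with One-Glo and luminescence read after 30 min at room temperature.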

[18] = tested on: estrogen-related receptor alpha (ERRalpha) with PGC-1alpha coactivator, human; experiment: qHTS assay to identify small molecule antagonists of the estrogen related receptor signaling pathway with the pleiotropic PPARgamma coactivator (PGC) (AID 1224821; calls by dose curve; note: nearly all actives have a fitted effect of over 50% in size; note: potency is the fitted concentration of half-maximal effect)
Summary of the method: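 Luminescence from One-Glo luciferase reagent (30 min, room temperature) measured after 18 h compound treatment at 37 °C. Cells carry the PGC/ERR reporter and were seeded 6 h prior to dosing.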

[19] = qHTS assay to identify small molecule antagonists of the estrogen related receptor signaling pathway with the pleiotropic PPARgamma coactivator (PGC) cell viability counter screen (AID 1224822;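 note: series mostly up to about 46 µM; viability read after 17.5 h compound exposure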)
Summary of the method: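 Viable cell signal (CellTiter-Fluor, 30 min, 37 C/5% CO2) was measured in PGC/ERR cells after a 17.5 h compound incubation.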

[20] = qHTS assay to identify small molecule agonists of the endoplasmic reticulum stress response signaling pathway - cell viability counter screen (AID 1159517; calls by dose curve)
Summary of the method: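 In parallel with the ESRE reporter read, cytotoxicity was scored by CellTiter-Glo luminescence (30 min, room temperature) on HeLa ESRE-bla cells dosed for 5 hr.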

Retinoic acid receptor RXR-alpha (Homo sapiens), sequence (P19793 whole entry, looked up): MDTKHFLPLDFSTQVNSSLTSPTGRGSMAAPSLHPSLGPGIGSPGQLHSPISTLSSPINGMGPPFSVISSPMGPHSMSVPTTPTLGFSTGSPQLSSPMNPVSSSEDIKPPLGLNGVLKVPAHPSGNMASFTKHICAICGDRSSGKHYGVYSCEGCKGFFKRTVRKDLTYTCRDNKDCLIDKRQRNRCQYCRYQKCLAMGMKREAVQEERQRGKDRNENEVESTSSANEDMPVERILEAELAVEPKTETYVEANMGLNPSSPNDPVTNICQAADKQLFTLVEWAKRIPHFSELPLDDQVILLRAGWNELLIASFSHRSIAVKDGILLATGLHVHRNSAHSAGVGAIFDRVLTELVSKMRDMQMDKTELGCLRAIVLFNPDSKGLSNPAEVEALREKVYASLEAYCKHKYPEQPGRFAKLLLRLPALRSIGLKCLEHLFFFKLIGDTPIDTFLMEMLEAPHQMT

SMILES	Potency [1]	outcome [2]	Potency [3]	Potency [4]	Potency [5]	Potency [6]	Potency [7]	Potency [8]	Potency [9]	outcome [10]	Potency [11]	Potency [12]	Potency [13]	Potency [14]	outcome [15]	Potency [16]	outcome [17]	Potency [18]	outcome [19]	Potency [20]
C[C@@H]1[C@H](O)[C@@H](C)/C=C/C=C\C=C\C=C\C=C\C=C\C=C\[C@H](O[C@@H]2O[C@H](C)[C@@H](O)[C@H](N)[C@@H]2O)C[C@@H]2O[C@](O)(C[C@@H](O)C[C@@H](O)[C@H](O)CC[C@@H](O)C[C@@H](O)CC(=O)O[C@H]1C)C[C@H](O)[C@H]2C(=O)O (stereo in doubt)	inactive	inactive	inactive	inactive	inactive	inactive	inactive	inactive	–	–	–	–	–	–	–	–	–	–	–	–
CCCCCCCCCCCC(=O)OCC(O)CO (stereo unspecified)	–	inactive	inactive	inactive	–	inactive	inactive	inactive	inactive	inactive	54.9 µM (active)	inactive	–	–	–	–	–	–	–	–
CC(=O)OC(C)C[N+](C)(C)C (stereo unspecified)	inactive	inactive	inactive	inactive	–	inactive	inactive	inactive	–	–	inactive	inactive	inactive	inactive	inactive	inactive	inactive	inactive	inactive	–
c1ccc(CNc2ncnc3c2ncn3C2CCCCO2)cc1 (stereo unspecified)	inactive	inactive	inactive	inactive	inactive	inactive	inactive	inactive	–	inactive	inactive	4.33 µM (active)	inactive	–	–	–	–	–	–	–
CN1CCCN(C(c2ccccc2)c2ccc(Cl)cc2)CC1 (stereo unspecified)	21.3 µM (active)	inactive	12 µM (active)	inactive	–	inactive	inactive	23.7 µM (active)	26.6 µM (active)	–	–	–	–	–	–	–	–	–	–	–
CCN(CC)CCOC(=O)C(c1ccccc1)c1ccccc1	inactive	inactive	inactive	inactive	–	inactive	inactive	inactive	inactive	inactive	–	inactive	inactive	inactive	–	–	–	–	–	–
CCOc1ncc(F)c(=O)[nH]1	inactive	inactive	inactive	inactive	inactive	inactive	inactive	inactive	–	inactive	–	inactive	inactive	–	–	–	–	–	–	–
CCN(Cc1cccc(S(=O)(=O)O)c1)c1ccc(C(=C2C=CC(=[N+](CC)Cc3cccc(S(=O)(=O)O)c3)C=C2)c2ccccc2S(=O)(=O)[O-])cc1	–	inactive	34.8 µM (active)	inactive	9.72 µM (active)	–	15.4 µM (active)	13.7 µM (active)	–	–	–	–	–	inactive	–	–	–	–	–	–
COC(=O)C1=C(C)NC(C)=C(C(=O)OC(C)(C)CN(C)CCC(c2ccccc2)c2ccccc2)C1c1cccc([N+](=O)[O-])c1 (stereo unspecified)	inactive	inactive	inactive	inactive	–	inactive	inactive	–	11.9 µM (active)	inactive	–	–	–	inactive	–	19.6 µM (active)	inactive	13.9 µM (active)	–	–
Nc1cccc2c(N)cccc12	–	inactive	inactive	inactive	–	–	inactive	inactive	inactive	–	–	19.3 µM (active)	inactive	–	inactive	–	–	–	inactive	–
Cc1ccc(Nc2c(F)cccc2Cl)c(CC(=O)O)c1	inactive	inactive	inactive	inactive	inactive	inactive	inactive	–	–	inactive	inactive	–	inactive	–	–	–	–	–	–	–
CC(C)N(C)C	–	inactive	inactive	inactive	inactive	inactive	inactive	inactive	–	inactive	–	inactive	inactive	inactive	–	–	–	–	–	–
O=[N+]([O-])c1ccc2ncccc2c1	inactive	inactive	inactive	inactive	inactive	inactive	inactive	–	–	inactive	–	inactive	inactive	inactive	–	–	–	–	–	–
Cc1cn([C@H]2C[C@H](F)[C@@H](CO)O2)c(=O)[nH]c1=O	inactive	inactive	inactive	inactive	–	inactive	inactive	–	inactive	inactive	inactive	–	inactive	inactive	–	–	–	–	–	–
CC(C)CC(O)CC(C)C	inactive	inactive	inactive	inactive	–	inactive	inactive	inactive	inactive	inactive	inactive	–	inactive	–	–	–	–	–	–	–
CCCCCCCCCCCCCCCCCC(=O)OCC(CC)CCCC (stereo unspecified)	inactive	inactive	inactive	–	inactive	inactive	inactive	inactive	inactive	inactive	inactive	inactive	inactive	inactive	–	–	–	–	–	inactive
Cc1ccccc1S(N)(=O)=O	inactive	inactive	inactive	–	inactive	inactive	inactive	inactive	inactive	inactive	inactive	–	inactive	inactive	–	–	–	–	–	inactive
CC(C)c1ccc(C(=O)N=C(N)N)cc1S(C)(=O)=O	inactive	inactive	inactive	–	inactive	inactive	inactive	inactive	inactive	inactive	–	–	inactive	inactive	–	–	–	–	–	inactive
COc1cc(NS(=O)(=O)c2ccc(N)cc2)nc(C)n1	inactive	inactive	inactive	–	inactive	inactive	inactive	inactive	inactive	inactive	inactive	inactive	inactive	inactive	–	–	–	–	–	inactive
Cc1ccc(NC(=O)N(C)C)cc1NC(=O)N(C)C	inactive	inactive	inactive	–	inactive	inactive	inactive	–	inactive	inactive	inactive	inactive	inactive	inactive	–	–	–	–	–	inactive
